Measurements as given in the supplement of paper PMC10849652.
About 8,800 targets were measured; listed, in parts, are those with a hit and a random draw of the rest. About 0.5% of all pairs of compound and target were hits.

Key:
Test in all cases: log2 fold change, soluble protein after heating vs DMSO (PISA); higher = thermal stabilisation; K562 lysate, 10 uM; active = over 0.2 and 3.5 SD of the protein, either way, in both replicates (recomputed)
erlotinib = compound: C#Cc1cccc(Nc2ncnc3cc(OCCOC)c(OCCOC)cc23)c1 [erlotinib]
Procedure, shortened: (§1)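 K562 pellets were dounce-homogenised in PBS pH 7.4 containing 1 mM MgCl2, and the crude extract, at 1 mg/mL protein, was exposed to 10 μM compound for 30 min. Aliquots were heated for 3 min across 48°C-58°C, pooled, brought to 0.5% NP-40 at 4°C and spun at 21,000xg for 90 min, with the supernatant taken as soluble protein. TMTpro 16plex LC-MS/MS with equalised channel sums quantified that protein. Values are log-two fold changes in thermal stability relative to solvent controls, taken from duplicates.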

[1] = compound: C/C(=N\NC(=O)C1=CC(=CC=C1)S(=O)(=O)N2CCOCC2)/C3=C(C=CC(=C3)Cl)O
Procedure, shortened: as §1

[2] = compound: C1=CC(=CC=C1C2=NC3=C(N2)C=C(C=C3)C(=O)N)OC4=CC=C(C=C4)Cl
Procedure, shortened: as §1

[3] = compound: C1=CC2=C(C=CC(=C2)/C=C\3/C(=O)NC(=NCC4=CC=CS4)S3)N=C1
Procedure, shortened: as §1

[4] = compound: C1=CC2=NC=CN=C2C=C1/C=C/3\C(=O)NC(=O)S3
Procedure, shortened: as §1

[5] = compound: C1=CC=C(C=C1)C2=NC(=C(N2)C3=CC=NC=C3)C4=CC(=C(C=C4)Cl)O
Procedure, shortened: as §1

[6] = compound: C1=CC=C2C(=C1)C3=NNC4=CC=CC(=C43)C2=O
Procedure, shortened: as §1

[7] = compound: C1CCN(C1)C(=O)NC2=CC=CC(=C2)NC3=NC=C(C(=N3)NCCC4=CN=CN4)Br
Procedure, shortened: as §1

[8] = compound: C1CN(CCC1(CC2=CC=C(C=C2)Cl)N)C3=NC=NC4=C3C=CN4
Procedure, shortened: as §1

IRAK-1-4 Inhibitor I = compound: C1COCCN1CCN2C3=CC=CC=C3N=C2NC(=O)C4=CC(=CC=C4)[N+](=O)[O-] [IRAK-1-4 Inhibitor I]
Procedure, shortened: as §1

Measured: log2 fold change

ABHD11 (UniProt Q8NFV4)
inactive: erlotinib -0.064 | [1] -0.049 | [2] 0.001 | [3] 0.057 | [4] -0.008 | [5] 0.171 | [6] 0.011 | [7] -0.047 | [8] 0.015 | IRAK-1-4 Inhibitor I -0.014

ALG3 (UniProt Q92685)
inactive: erlotinib 0.19 | [1] -0.117 | [2] -0.12 | [3] -0.037 | [4] 0.056 | [5] -0.016 | [6] -0.182 | [7] -0.103 | [8] -0.037 | IRAK-1-4 Inhibitor I 0.019

ANXA2 isoform 2 (UniProt P07355)
Sequence of UniProt P07355 (P07355 whole entry, looked up): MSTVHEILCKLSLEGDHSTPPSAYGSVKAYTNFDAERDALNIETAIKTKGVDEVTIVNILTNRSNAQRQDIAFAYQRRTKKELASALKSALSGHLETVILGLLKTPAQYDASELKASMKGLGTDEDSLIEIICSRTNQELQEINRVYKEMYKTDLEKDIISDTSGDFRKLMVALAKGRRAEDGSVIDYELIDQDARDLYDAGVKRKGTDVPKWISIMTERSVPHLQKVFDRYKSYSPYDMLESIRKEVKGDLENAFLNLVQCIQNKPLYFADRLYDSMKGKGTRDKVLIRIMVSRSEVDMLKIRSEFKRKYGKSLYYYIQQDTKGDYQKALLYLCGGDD
inactive: erlotinib -0.009 | [1] 0.041 | [2] 0.023 | [3] -0.003 | [4] 0.003 | [5] 0.004 | [6] 0.025 | [7] -0.006 | [8] -0.001 | IRAK-1-4 Inhibitor I -0.01

AHCYL1 (UniProt O43865)
Sequence of UniProt O43865 (O43865 whole entry, looked up): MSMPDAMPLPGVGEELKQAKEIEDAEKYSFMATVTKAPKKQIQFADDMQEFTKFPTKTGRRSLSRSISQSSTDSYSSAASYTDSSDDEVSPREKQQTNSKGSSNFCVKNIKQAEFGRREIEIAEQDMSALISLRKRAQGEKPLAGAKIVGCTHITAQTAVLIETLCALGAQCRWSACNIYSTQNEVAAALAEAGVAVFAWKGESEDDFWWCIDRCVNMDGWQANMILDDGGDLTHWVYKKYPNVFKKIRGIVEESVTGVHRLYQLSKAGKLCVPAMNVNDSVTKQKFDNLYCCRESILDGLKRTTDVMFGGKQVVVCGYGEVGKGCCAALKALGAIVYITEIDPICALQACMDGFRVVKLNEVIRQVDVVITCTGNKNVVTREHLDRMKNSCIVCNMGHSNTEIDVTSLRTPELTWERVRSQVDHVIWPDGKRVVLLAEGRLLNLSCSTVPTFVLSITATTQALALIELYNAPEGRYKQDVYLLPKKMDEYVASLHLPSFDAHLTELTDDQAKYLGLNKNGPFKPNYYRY
inactive: erlotinib -0.015 | [1] 0.018 | [2] -0.034 | [3] -0.009 | [4] -0.006 | [5] 0.008 | [6] -0.073 | [7] -0.024 | [8] 0.009 | IRAK-1-4 Inhibitor I 0.007

ACOX1 isoform 2 (UniProt Q15067)
inactive: erlotinib -0.01 | [1] -0.023 | [2] 0.007 | [3] 0.007 | [4] 0.01 | [5] 0.011 | [6] -0.017 | [7] -0.007 | [8] 0.024 | IRAK-1-4 Inhibitor I 0.081

ANKRD40 (UniProt Q6AI12)
Sequence of UniProt Q6AI12 (Q6AI12 whole entry, looked up): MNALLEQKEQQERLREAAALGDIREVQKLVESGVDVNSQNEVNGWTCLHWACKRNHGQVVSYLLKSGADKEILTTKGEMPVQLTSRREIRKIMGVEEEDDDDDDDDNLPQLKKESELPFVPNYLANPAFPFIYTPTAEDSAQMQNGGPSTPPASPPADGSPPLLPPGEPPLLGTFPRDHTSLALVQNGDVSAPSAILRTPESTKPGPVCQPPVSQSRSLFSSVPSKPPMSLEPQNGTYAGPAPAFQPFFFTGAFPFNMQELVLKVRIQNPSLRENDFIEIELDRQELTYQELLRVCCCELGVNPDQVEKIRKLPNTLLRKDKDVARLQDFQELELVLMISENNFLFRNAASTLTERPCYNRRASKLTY
inactive: erlotinib 0.085 | [1] -0.269 | [2] 0.093 | [3] -0.143 | [4] 0.232 | [5] 0.065 | [6] -0.163 | [7] 0.296 | [8] 0.203 | IRAK-1-4 Inhibitor I -0.091

ACACA isoform 4 (UniProt Q13085)
inactive: erlotinib 0.024 | [1] 0.039 | [2] -0.029 | [3] -0.012 | [4] 0.011 | [5] 0.019 | [6] -0.047 | [7] 0.003 | [8] 0.024 | IRAK-1-4 Inhibitor I 0.005

ANXA1 (UniProt P04083)
inactive: erlotinib -0.012 | [1] 0.013 | [2] 0.015 | [3] 0.014 | [4] -0.009 | [5] -0.008 | [6] -0.021 | [7] 0.003 | [8] 0.016 | IRAK-1-4 Inhibitor I -0.013

ARL1 (UniProt P40616)
Sequence of UniProt P40616 (P40616 whole entry, looked up): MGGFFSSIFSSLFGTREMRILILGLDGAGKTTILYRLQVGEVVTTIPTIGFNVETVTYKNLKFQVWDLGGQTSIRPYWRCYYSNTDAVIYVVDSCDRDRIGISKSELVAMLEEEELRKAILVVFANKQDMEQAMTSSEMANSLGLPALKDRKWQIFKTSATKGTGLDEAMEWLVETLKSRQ
inactive: erlotinib 0.006 | [1] -0.212 | [2] 0.037 | [3] -0.022 | [4] -0.03 | [5] -0.013 | [6] -0.018 | [7] -0.046 | [8] 0.025 | IRAK-1-4 Inhibitor I 0.053

AKT2 (UniProt P31751)
Sequence of UniProt P31751 (P31751 whole entry, looked up): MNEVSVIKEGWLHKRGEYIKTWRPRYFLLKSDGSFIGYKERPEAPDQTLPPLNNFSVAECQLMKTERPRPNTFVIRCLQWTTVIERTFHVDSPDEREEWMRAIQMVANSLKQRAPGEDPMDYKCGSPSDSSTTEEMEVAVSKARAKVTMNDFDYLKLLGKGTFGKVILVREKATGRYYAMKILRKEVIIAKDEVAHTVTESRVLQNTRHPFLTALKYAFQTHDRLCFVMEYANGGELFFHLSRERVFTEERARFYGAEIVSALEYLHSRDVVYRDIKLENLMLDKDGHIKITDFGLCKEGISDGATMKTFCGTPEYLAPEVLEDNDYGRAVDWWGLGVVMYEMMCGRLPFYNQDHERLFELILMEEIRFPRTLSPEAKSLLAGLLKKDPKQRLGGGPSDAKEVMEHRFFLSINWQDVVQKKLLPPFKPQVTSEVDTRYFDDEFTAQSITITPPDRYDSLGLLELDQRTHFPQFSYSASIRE
inactive: erlotinib -0.011 | [1] 0.082 | [2] -0.013 | [3] -0.005 | [4] -0.022 | [5] -0.025 | [6] 0.009 | [7] -0.014 | [8] -0.017 | IRAK-1-4 Inhibitor I -0.045

ASPH (UniProt Q12797)
Sequence of UniProt Q12797 (Q12797 whole entry, looked up): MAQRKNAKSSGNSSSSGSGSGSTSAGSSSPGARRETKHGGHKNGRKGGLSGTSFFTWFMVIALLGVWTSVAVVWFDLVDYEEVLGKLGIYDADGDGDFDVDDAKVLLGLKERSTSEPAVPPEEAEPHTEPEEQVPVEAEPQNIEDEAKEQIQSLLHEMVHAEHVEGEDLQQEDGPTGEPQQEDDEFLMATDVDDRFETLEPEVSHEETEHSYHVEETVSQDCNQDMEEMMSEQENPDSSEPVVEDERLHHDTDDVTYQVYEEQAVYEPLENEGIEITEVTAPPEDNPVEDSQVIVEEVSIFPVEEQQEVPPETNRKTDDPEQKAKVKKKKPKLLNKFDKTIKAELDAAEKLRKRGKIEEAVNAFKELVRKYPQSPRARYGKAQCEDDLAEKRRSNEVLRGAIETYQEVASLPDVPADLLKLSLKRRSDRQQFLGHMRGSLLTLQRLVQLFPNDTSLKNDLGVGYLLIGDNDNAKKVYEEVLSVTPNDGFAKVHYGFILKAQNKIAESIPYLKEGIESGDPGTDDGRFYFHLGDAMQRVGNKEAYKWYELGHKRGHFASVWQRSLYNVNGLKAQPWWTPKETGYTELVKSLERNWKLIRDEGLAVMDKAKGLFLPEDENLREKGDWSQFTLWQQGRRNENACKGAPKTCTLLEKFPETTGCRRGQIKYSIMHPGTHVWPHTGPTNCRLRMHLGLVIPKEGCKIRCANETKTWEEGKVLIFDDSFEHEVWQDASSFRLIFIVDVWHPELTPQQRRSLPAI
inactive: erlotinib 0.003 | [1] -0.028 | [2] -0.013 | [3] 0.075 | [4] -0.011 | [5] 0.006 | [6] -0.022 | [7] -0.011 | [8] 0.01 | IRAK-1-4 Inhibitor I -0.016

ALDH6A1 (UniProt Q02252)
inactive: erlotinib -0.03 | [1] 0.064 | [2] -0.04 | [3] -0.068 | [4] -0.179 | [5] 0.043 | [6] -0.031 | [7] -0.022 | [8] 0.015 | IRAK-1-4 Inhibitor I 0.024

ARAF (UniProt P10398)
inactive: erlotinib -0.002 | [1] -0.129 | [2] -0.018 | [3] 0.014 | [4] -0.046 | [5] 0.067 | [6] 0.03 | [7] 0.012 | [8] -0.049 | IRAK-1-4 Inhibitor I -0.02

ARHGEF1 (UniProt M0QZR4)
inactive: erlotinib 0.018 | [1] 0.024 | [2] -0.023 | [3] 0.002 | [4] 0.027 | [5] 0.001 | [6] -0.041 | [7] -0.004 | [8] -0.022 | IRAK-1-4 Inhibitor I -0.031

AIMP1 isoform 2 (UniProt Q12904)
inactive: erlotinib 0.044 | [1] 0.013 | [2] -0.028 | [3] 0.001 | [4] -0.03 | [5] 0.021 | [6] -0.025 | [7] -0.02 | [8] 0.02 | IRAK-1-4 Inhibitor I 0.01

ABHD17A isoform 2 (UniProt Q96GS6)
Sequence of UniProt Q96GS6 (Q96GS6 whole entry, looked up): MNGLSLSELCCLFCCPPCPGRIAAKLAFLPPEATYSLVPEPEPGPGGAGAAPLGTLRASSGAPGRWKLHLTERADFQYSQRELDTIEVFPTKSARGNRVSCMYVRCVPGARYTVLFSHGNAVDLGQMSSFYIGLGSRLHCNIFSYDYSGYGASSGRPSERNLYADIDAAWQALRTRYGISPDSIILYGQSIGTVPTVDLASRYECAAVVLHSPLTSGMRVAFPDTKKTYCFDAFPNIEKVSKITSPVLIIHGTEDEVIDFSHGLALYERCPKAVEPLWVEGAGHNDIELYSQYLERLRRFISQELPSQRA
inactive: erlotinib -0.016 | [1] -0.046 | [2] 0.081 | [3] 0.025 | [4] 0.022 | [5] -0.009 | [6] -0.07 | [7] -0.023 | [8] 0.025 | IRAK-1-4 Inhibitor I 0.006

ALKBH4 (UniProt Q9NXW9)
inactive: erlotinib 0.014 | [1] -0.073 | [2] 0.026 | [3] -0.011 | [4] 0.017 | [5] -0.052 | [6] -0.069 | [7] 0 | [8] 0.019 | IRAK-1-4 Inhibitor I 0.003

ALG8 (UniProt Q9BVK2)
Sequence of UniProt Q9BVK2 (Q9BVK2 whole entry, looked up): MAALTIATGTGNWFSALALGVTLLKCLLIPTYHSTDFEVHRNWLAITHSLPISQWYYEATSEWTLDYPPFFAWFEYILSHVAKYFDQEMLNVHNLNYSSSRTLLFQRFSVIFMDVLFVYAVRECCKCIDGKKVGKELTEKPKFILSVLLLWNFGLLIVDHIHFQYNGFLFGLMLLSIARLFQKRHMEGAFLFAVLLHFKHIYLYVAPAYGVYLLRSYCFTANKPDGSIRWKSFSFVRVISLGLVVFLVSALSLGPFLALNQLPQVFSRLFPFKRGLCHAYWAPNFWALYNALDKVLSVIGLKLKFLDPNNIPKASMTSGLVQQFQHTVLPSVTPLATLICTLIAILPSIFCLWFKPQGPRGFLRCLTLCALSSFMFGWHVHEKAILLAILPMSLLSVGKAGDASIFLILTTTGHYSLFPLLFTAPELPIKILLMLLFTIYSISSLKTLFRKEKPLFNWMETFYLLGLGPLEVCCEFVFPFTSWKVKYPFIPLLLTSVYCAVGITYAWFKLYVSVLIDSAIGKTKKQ
inactive: erlotinib 0.022 | [1] -0.102 | [2] -0.082 | [3] 0.018 | [4] 0.016 | [5] -0.062 | [6] -0.001 | [7] 0.053 | [8] 0.012 | IRAK-1-4 Inhibitor I -0.007

AGPS (UniProt O00116)
inactive: erlotinib 0.033 | [1] -0.086 | [2] -0.014 | [3] 0.037 | [4] 0.019 | [5] -0.039 | [6] -0.082 | [7] -0.034 | [8] 0.015 | IRAK-1-4 Inhibitor I 0.023

AP1G2 (UniProt O75843)
inactive: erlotinib 0.052 | [1] 0.016 | [2] 0.068 | [3] -0.116 | [4] -0.07 | [5] 0 | [6] 0.001 | [7] -0.003 | [8] 0.034 | IRAK-1-4 Inhibitor I -0.007

ABCD3 (UniProt P28288)
inactive: erlotinib -0.1 | [2] 0.217 | [3] -0.051 | [4] -0.055 | [5] -0.075 | [6] -0.031 | [7] -0.084 | [8] 0.044 | IRAK-1-4 Inhibitor I -0.003
active: [1] 0.556

ANKRD30B (UniProt Q9BXX2)
inactive: erlotinib 0.077 | [1] 0.106 | [2] -0.053 | [3] -0.115 | [4] 0.005 | [5] -0.032 | [6] -0.047 | [7] -0.006 | [8] 0.124 | IRAK-1-4 Inhibitor I 0.095

ARAP1 (UniProt Q96P48)
inactive: erlotinib 0.003 | [1] -0.164 | [2] -0.041 | [3] 0.024 | [4] 0.022 | [5] 0.022 | [6] 0.013 | [7] -0.01 | [8] -0.007 | IRAK-1-4 Inhibitor I 0.008

ARL8A (UniProt Q96BM9)
Sequence of UniProt Q96BM9 (Q96BM9 whole entry, looked up): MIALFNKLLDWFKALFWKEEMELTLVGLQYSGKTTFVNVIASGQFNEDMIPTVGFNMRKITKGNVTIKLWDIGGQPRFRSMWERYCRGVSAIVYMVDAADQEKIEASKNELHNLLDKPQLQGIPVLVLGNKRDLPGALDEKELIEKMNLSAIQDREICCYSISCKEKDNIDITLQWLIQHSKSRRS
inactive: erlotinib -0.223 | [1] -0.039 | [2] 0.176 | [3] 0.157 | [4] 0.036 | [5] 0 | [6] -0.041 | [7] 0.026 | [8] 0.028 | IRAK-1-4 Inhibitor I 0.091

AGGF1 (UniProt Q8N302)
Sequence of UniProt Q8N302 (Q8N302 whole entry, looked up): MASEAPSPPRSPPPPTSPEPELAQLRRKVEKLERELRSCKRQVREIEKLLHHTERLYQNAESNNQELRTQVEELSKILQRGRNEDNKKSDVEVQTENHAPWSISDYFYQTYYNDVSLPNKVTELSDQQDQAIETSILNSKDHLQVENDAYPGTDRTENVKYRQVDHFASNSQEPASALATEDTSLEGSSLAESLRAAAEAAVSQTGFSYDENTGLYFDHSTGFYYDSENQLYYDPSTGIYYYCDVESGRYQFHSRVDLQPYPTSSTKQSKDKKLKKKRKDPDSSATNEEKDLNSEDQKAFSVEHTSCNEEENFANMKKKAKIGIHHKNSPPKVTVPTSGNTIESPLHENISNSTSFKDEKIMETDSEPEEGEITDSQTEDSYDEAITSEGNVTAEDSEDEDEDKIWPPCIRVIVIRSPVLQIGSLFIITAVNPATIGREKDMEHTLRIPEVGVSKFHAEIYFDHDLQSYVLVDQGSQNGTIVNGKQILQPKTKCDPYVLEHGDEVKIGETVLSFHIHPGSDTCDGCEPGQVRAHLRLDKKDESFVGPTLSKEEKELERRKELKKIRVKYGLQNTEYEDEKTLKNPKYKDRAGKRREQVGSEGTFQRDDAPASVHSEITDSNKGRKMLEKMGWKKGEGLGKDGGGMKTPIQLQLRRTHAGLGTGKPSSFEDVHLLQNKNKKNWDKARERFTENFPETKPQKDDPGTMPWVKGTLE
inactive: erlotinib -0.015 | [1] -0.056 | [2] 0.054 | [3] -0.19 | [4] -0.077 | [5] 0.018 | [6] 0.057 | [7] -0.038 | [8] -0.022 | IRAK-1-4 Inhibitor I 0.023

ACTBL2 (UniProt Q562R1)
inactive: erlotinib -0.037 | [1] -0.163 | [2] 0.02 | [3] 0.043 | [4] 0.118 | [5] 0.004 | [6] 0.024 | [7] 0.064 | [8] 0.109 | IRAK-1-4 Inhibitor I -0.006

ARMCX3 (UniProt Q9UH62)
Sequence of UniProt Q9UH62 (Q9UH62 whole entry, looked up): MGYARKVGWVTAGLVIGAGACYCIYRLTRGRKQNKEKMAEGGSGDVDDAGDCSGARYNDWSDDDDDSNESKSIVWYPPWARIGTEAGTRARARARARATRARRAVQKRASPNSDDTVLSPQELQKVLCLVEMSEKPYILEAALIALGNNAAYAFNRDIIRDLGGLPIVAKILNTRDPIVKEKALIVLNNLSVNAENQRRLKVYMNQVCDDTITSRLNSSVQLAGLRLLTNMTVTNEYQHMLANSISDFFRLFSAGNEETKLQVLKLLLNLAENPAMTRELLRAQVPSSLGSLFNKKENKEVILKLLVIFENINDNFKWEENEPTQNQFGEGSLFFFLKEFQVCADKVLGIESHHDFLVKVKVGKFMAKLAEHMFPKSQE
inactive: erlotinib 0.023 | [1] -0.02 | [2] -0.005 | [3] 0.009 | [4] 0.033 | [5] -0.005 | [6] -0.043 | [7] -0.016 | [8] 0.064 | IRAK-1-4 Inhibitor I 0.03

ARHGAP6 (UniProt O43182)
inactive: erlotinib 0.013 | [1] -0.145 | [2] -0.04 | [3] 0.061 | [4] 0.07 | [5] 0.041 | [6] -0.005 | [7] -0.016 | [8] 0.037 | IRAK-1-4 Inhibitor I 0.015
